Calls of active or inactive are those of the source.
What was measured:
[1] = optical density shifts of acrAB sulA E. coli – strain DRC41, OD650, 48 h, E. coli filamentation inducer project, primary screen (AID 1152); conditions: higher = more signal, called active from +8 up or from −8 down;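 further: E. coli MC1000 strain DRC41 lacking acrAB efflux pump and sulA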
[2] = probe aLefty1 binding on compound microarray – biochemical, small-molecule microarray, 635/667 nm fluorescence, primary screen (AID 1153); conditions: higher = more signal;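 further: score merges spot fluorescence with signal-to-noise ratio from the scanned slide images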
[3] = plasmodial surface anion channel blockers, osmotic lysis – cell-based, P. falciparum Indochina, OD700, 1 h, primary screen (AID 1154); conditions: P. falciparum Indochina infected RBC osmotic lysis, higher = more signal, called active from +8 up or from −8 down
[4] = plasmodial surface anion channel blockers, osmotic lysis – cell-based, P. falciparum Indochina, OD700, 2 h, primary screen (AID 1155);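 further: lysis reports solute entry through the parasite surface anion channel PSAC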; conditions: P. falciparum Indochina infected erythrocytes, higher = more signal, called active from +8 up or from −8 down
[5] = changes in parasitized red cell lysis, either direction – P. falciparum Indochina, OD700, 3 h, PSAC antagonist project, primary screen (AID 1156); conditions: P. falciparum-infected erythrocytes, osmotic lysis, higher = more signal, called active from +8 up or from −8 down
[6] = plasmodial surface anion channel blockers, osmotic lysis – cell-based, P. falciparum Indochina, OD700, 18 h, primary screen (AID 1157); conditions: P. falciparum Indochina infected erythrocytes, osmotic lysis OD700, 18 h; higher = more signal, called active from +8 up or from −8 down
[7] = S6 kinase pathway phospho-S6 level changes – cell-based, A549, cytoblot, luminescence, serum-stimulated, primary screen (AID 1158); conditions: 5 h, higher = more signal;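 further: serum-stimulated A549 lung adenocarcinoma cells; signal is phosphorylated S6 detected by cytoblot immunostaining with HRP secondary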
[8] = biological target: NADPH oxidase 2 (Homo sapiens) (UniProt P04839); assay: compounds shifting NOX2 Amplex Red fluorescence – cell-based, HEK293-NOX2, PMA-stimulated, NOX inhibitor project, primary screen (AID 1159); conditions: 45 min, higher = more signal, called active from +8 up or from −8 down; further: test concentration not given here
Chain of NADPH oxidase 2 (Homo sapiens) (P04839 whole entry, looked up): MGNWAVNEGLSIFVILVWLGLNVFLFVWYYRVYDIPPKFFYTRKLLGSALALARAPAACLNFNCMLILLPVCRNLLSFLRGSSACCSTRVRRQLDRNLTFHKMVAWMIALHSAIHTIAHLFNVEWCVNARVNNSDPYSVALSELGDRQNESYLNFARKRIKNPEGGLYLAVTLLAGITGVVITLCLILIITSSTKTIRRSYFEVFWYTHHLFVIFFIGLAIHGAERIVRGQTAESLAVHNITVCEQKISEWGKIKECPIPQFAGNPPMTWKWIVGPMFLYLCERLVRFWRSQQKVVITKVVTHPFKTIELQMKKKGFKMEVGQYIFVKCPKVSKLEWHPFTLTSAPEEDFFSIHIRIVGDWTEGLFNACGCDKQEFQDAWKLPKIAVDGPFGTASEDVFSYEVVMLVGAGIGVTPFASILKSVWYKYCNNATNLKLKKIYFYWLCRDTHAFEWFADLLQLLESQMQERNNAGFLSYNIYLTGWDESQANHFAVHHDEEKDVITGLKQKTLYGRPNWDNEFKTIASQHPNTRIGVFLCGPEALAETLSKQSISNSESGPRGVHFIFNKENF

[9] = biological target: NADPH oxidase 4 (Homo sapiens) (UniProt Q9NPH5); assay: compounds shifting NOX4 Amplex Red fluorescence – cell-based, HEK293-NOX4, tetracycline-induced, NOX inhibitor project, primary screen (AID 1160); conditions: HEK293-NOX4, Amplex Red H2O2 fluorescence, 45 min; higher = more signal, called active from +8 up or from −8 down
Chain of NADPH oxidase 4 (Homo sapiens) (Q9NPH5 whole entry, looked up): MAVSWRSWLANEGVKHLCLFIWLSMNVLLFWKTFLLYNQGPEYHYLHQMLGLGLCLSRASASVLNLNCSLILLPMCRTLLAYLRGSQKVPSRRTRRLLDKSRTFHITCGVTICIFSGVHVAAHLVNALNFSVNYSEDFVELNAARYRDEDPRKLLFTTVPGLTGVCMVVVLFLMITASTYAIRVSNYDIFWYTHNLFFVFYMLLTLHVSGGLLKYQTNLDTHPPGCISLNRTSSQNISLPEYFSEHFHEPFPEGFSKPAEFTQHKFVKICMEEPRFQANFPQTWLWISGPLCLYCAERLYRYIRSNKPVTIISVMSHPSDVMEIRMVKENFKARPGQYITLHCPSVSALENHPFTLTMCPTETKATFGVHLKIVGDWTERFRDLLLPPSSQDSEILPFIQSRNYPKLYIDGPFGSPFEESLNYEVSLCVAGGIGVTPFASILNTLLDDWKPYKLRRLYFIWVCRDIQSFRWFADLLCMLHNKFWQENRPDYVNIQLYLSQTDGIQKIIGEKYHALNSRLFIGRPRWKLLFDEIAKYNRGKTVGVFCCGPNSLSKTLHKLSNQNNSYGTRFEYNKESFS

[10] = biological target: NADPH oxidase 5 (Homo sapiens) (UniProt Q96PH1); assay: compounds shifting NOX5 Amplex Red fluorescence – cell-based, HEK293-NOX5, NOX inhibitor project, primary screen (AID 1161); conditions: HEK293-NOX5, ionomycin, 45 min, higher = more signal
Chain of NADPH oxidase 5 (Homo sapiens) (Q96PH1 whole entry, looked up): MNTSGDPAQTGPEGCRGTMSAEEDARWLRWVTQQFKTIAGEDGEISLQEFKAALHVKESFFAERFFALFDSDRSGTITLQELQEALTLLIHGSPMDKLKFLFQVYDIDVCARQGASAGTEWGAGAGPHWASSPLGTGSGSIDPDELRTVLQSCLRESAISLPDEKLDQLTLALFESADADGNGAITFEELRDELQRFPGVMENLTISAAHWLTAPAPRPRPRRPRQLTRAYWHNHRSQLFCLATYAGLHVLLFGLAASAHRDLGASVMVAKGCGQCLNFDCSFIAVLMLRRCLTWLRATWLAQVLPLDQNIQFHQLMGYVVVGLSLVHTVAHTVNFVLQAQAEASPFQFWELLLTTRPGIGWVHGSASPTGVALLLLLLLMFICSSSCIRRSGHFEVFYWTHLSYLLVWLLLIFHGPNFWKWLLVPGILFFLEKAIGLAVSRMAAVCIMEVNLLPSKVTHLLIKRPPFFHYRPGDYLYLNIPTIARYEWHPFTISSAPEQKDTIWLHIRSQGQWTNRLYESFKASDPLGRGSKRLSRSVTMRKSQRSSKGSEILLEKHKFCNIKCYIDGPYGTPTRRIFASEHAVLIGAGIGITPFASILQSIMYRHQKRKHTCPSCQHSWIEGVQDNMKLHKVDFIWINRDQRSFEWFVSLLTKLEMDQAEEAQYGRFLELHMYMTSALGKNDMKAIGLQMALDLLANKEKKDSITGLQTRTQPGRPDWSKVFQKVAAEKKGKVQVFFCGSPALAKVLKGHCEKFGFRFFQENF

[11] = compound effects on lung adenocarcinoma cell viability – A549, calcein-AM fluorescence, 48 h, basal, profiling panel (AID 1162); conditions: higher = more signal; further: test concentration not given here
[12] = compound effects on differentiated 3T3-L1 adipocyte viability – cell-based, 3T3-L1 adipocytes, calcein-AM fluorescence, 48 h, basal, profiling panel (AID 1163); conditions: 3T3-L1 adipocytes viability, higher = more signal; further: test concentration not given here
[13] = compound effects on hepatocellular carcinoma cell viability – HepG2, calcein-AM fluorescence, 48 h, basal, profiling panel (AID 1164); conditions: higher = more signal; further: test concentration not given here
[14] = compound effects on multiple myeloma cell viability – MM1S, calcein-AM fluorescence, 48 h, basal, profiling panel (AID 1165); conditions: higher = more signal; further: test concentration not given here
[15] = calcein-AM signal in unstimulated myeloma cells – cell-based, calcein-AM fluorescence, 48 h, PK04 Diversity Set, profiling panel (AID 1166); conditions: RPMI8226 myeloma viability, higher = more signal;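 further: cells grown under basal conditions without added stimulus; test concentration not given here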
[16] = JC-1 mitochondrial signal, unstimulated HepG2 cells – cell-based, JC-1 fluorescence, 24 h, 100 nL compound, profiling panel (AID 1167); conditions: HepG2 mitochondrial potential, higher = more signal; further: test concentration not given here
[17] = JC-1 mitochondrial signal, unstimulated adipocytes – cell-based, JC-1 fluorescence, 3T3-L1 adipocytes, 24 h, 100 nL compound, profiling panel (AID 1168); conditions: JC-1 mitochondrial fluorescence, higher = more signal, called active from +8 up or from −8 down; further: test concentration not given here
[18] = JC-1 mitochondrial signal, unstimulated myeloma cells – cell-based, JC-1 fluorescence, RPMI8226, 24 h, 100 nL compound, profiling panel (AID 1169); conditions: JC-1 mitochondrial potential fluorescence, higher = more signal; further: test concentration not given here
[19] = JC-1 mitochondrial signal, unstimulated MM1S myeloma – cell-based, JC-1 fluorescence, 24 h, 100 nL compound, profiling panel (AID 1170); conditions: MM1S mitochondrial potential, higher = more signal; further: test concentration not given here
[20] = resazurin metabolic signal in A549 cells – cell-based, resazurin fluorescence, 24 h, PK04 Diversity Set, profiling panel (AID 1171); conditions: A549 viability, higher = more signal, called active from +8 up or from −8 down; further: test concentration not given here

| SMILES | z-score [1] | composite z-score [2] | z-score [3] | z-score [4] | z-score [5] | z-score [6] | z-score [7] | z-score [8] | z-score [9] | z-score [10] | z-score [11] | z-score [12] | z-score [13] | z-score [14] | z-score [15] | z-score [16] | z-score [17] | z-score [18] | z-score [19] | z-score [20] |
| --- | --- | --- | --- | --- | --- | --- | --- | --- | --- | --- | --- | --- | --- | --- | --- | --- | --- | --- | --- | --- |
| CCOC(=O)[C@H](CC(C)C)NC(=O)CCC1CC(OC(=O)NCc2ccc3c(c2)OCO3)CC2(CCCC(COC(=O)NCc3cccc(C(F)(F)F)c3)O2)O1 (stereo not given in full) | -0.457 (inactive) | 0.125 | 1.73 (inactive) | 0.182 (inactive) | 0.286 (inactive) | 0.297 (inactive) | 0.427 | 1.46 (inactive) | 0.179 (inactive) | 1.2 | 0.112 | 0.214 | -0.503 | 0.0777 | -3.36 | 1.85 | -0.176 (inactive) | 0.525 | -0.412 | -0.175 (inactive) |
| CCOC(=O)[C@H](Cc1ccccc1)NC(=O)CCC1CC(OC(=O)NCc2ccc3c(c2)OCO3)CC2(CCCC(COC(=O)NCCC(C)C)O2)O1 (stereo not given in full) | 0.241 (inactive) | -0.0162 | 25.3 (active) | 11.5 (active) | 1.26 (inactive) | 1.5 (inactive) | 0.274 | 1.3 (inactive) | 0.25 (inactive) | 0.277 | 0.339 | 1.36 | -1.58 | -3.41 | -3.9 | 0.162 | -0.375 (inactive) | -0.212 | -1.32 | -0.149 (inactive) |
| O=C1C[C@@H](O)[C@@H](O)[C@@H]2[C@@H]3C(=O)N(c4cccc(Oc5ccccc5)c4)C(=O)[C@@H]3CC[C@H]12 | -0.367 (inactive) | 0.0446 | 0.429 (inactive) | 0.0618 (inactive) | -0.195 (inactive) | -0.0653 (inactive) | -0.875 | -0.0166 (inactive) | 0.6 (inactive) | 0.124 | -0.0402 | -0.231 | 0.0658 | 0.258 | -0.0527 | -0.101 | -1.02 (inactive) | -0.308 | 0.258 | 0.16 (inactive) |
| CCCNC(=O)OC[C@H]1O[C@H](CCON=Cc2ccc(C(=O)N3[C@H](c4ccc(C)cc4)[C@@H](C)CC[C@H]3C(=O)OC)cc2)C=C[C@@H]1Oc1ccc(OC)cc1 | 0.33 (inactive) | -0.16 | 1.21 (inactive) | 0.674 (inactive) | 0.0952 (inactive) | 0.612 (inactive) | -0.619 | 0.725 (inactive) | 0.611 (inactive) | 0.393 | -0.167 | 0.885 | -0.0578 | -0.164 | -0.581 | 2.75 | -3.26 (inactive) | 0.694 | 0.235 | -0.471 (inactive) |

— PubChem BioAssay
